Measurements taken from ChEMBL document CHEMBL1961873, “Compounds: GSK PKIS; Assays: Nanosyn kinase panel” (2012).

How the values were obtained:
[1] = biological target: CDK3/Cyclin E (Homo sapiens) (UniProt P24864+Q00526); details: at 1 µM;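 further: each figure is a mean percent inhibition of the CDK3/cyclin E complex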
[2] = biological target: Cyclin-dependent kinase 4 (Homo sapiens) (UniProt P11802); details: at 0.1 µM
[3] = biological target: Cyclin-dependent kinase 4 (Homo sapiens) (UniProt P11802); details: at 1 µM
[4] = biological target: Cyclin-dependent kinase 5 (Homo sapiens) (UniProt Q00535); details: at 0.1 µM
Sequence of Cyclin-dependent kinase 5 (Homo sapiens) (Q00535 whole entry, looked up): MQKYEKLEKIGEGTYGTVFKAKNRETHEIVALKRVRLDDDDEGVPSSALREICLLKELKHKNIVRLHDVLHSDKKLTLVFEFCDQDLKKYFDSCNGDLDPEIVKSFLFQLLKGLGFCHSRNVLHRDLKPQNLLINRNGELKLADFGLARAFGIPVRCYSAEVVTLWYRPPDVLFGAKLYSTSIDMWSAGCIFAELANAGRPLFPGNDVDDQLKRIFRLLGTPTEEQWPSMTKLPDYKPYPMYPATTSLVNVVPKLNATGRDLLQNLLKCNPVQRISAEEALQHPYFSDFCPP

[5] = biological target: Cyclin-dependent kinase 5 (Homo sapiens) (UniProt Q00535); details: at 1 µM
[6] = biological target: Cyclin-dependent kinase 6 (Homo sapiens) (UniProt Q00534); details: at 0.1 µM
Sequence of Cyclin-dependent kinase 6 (Homo sapiens) (Q00534 whole entry): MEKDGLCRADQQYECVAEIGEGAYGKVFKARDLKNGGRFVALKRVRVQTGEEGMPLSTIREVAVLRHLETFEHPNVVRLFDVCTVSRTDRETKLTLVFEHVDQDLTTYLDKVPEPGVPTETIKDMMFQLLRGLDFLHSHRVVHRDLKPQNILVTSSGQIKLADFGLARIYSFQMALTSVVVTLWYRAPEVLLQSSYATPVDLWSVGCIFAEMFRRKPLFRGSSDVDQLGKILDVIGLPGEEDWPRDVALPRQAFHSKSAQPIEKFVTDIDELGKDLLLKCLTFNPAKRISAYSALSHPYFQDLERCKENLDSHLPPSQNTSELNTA

[7] = biological target: Cyclin-dependent kinase 6 (Homo sapiens) (UniProt Q00534); details: at 1 µM
[8] = biological target: Dual specificity protein kinase CLK2 (Homo sapiens) (UniProt P49760); details: at 0.1 µM
Sequence of Dual specificity protein kinase CLK2 (Homo sapiens) (P49760 whole entry, looked up): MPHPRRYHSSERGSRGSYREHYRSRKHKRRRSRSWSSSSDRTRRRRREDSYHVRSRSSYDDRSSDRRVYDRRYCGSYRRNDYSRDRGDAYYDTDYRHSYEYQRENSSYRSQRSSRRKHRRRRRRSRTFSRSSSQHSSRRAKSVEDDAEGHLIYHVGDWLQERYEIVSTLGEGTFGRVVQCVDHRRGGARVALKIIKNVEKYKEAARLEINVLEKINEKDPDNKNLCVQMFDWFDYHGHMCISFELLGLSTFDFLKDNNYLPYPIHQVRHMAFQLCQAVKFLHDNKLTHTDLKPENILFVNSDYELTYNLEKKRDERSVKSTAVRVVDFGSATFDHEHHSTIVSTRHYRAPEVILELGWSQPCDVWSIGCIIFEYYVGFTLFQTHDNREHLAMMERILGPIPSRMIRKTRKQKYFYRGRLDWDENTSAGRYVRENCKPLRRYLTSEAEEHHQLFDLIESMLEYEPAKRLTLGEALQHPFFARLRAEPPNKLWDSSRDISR

[9] = biological target: Dual specificity protein kinase CLK2 (Homo sapiens) (UniProt P49760); details: at 1 µM
[10] = biological target: Dual specificity protein kinase CLK3 (Homo sapiens) (UniProt P49761); details: at 0.1 µM
Sequence of Dual specificity protein kinase CLK3 (Homo sapiens) (P49761 whole entry, looked up): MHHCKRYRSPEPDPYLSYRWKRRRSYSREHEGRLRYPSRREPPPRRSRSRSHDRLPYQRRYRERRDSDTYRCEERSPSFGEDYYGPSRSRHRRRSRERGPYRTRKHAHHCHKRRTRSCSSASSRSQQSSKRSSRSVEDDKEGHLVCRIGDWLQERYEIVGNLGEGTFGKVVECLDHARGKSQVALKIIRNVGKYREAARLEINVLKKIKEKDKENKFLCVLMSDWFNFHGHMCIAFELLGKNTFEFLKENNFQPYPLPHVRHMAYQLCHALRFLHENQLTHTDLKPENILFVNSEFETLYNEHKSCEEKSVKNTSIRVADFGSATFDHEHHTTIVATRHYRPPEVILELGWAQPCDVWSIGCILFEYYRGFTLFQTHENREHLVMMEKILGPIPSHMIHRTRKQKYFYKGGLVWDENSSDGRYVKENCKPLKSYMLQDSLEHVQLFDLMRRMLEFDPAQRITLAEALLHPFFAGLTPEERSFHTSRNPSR

Sequence of Cyclin-dependent kinase 4 (Homo sapiens) (P11802 whole entry): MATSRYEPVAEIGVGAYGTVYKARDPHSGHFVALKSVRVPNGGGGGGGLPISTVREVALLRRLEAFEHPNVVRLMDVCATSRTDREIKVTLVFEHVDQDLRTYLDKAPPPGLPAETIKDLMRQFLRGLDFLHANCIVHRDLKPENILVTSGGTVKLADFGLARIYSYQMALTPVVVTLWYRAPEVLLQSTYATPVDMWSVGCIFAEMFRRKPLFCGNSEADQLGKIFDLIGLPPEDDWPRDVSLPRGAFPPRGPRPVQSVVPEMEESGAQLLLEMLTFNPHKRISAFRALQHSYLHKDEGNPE
Sequence of CDK3/Cyclin E (Homo sapiens) (P24864 whole entry, looked up): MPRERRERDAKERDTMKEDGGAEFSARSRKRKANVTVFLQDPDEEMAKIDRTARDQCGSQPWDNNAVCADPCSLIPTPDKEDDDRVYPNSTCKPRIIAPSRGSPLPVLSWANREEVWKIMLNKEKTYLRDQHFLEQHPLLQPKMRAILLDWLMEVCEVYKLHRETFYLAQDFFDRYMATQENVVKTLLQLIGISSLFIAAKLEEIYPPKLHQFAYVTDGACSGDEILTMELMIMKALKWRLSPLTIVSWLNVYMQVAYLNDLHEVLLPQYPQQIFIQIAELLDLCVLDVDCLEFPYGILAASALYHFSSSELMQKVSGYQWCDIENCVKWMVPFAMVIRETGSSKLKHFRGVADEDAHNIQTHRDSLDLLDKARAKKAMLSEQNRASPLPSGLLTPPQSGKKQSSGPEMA
Sequence of CDK3/Cyclin E (Homo sapiens) (Q00526 whole entry, looked up): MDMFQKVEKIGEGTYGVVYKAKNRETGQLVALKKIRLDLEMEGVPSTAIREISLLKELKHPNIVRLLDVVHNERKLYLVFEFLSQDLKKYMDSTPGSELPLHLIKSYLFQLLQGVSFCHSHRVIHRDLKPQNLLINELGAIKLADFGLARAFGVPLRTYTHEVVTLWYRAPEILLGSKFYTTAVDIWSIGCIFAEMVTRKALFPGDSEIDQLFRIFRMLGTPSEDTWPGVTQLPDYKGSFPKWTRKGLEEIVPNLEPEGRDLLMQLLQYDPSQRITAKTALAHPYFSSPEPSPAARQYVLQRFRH

Compound	inhibition [1] [%]	inhibition [2] [%]	inhibition [3] [%]	inhibition [4] [%]	inhibition [5] [%]	inhibition [6] [%]	inhibition [7] [%]	inhibition [8] [%]	inhibition [9] [%]	inhibition [10] [%]
Fc1ccc(-c2nn3ccccc3c2-c2ccncc2)cc1	-1.11	1.37	2.18	0.46	0.96	-1.88	2.7	0.24	1.47	0.63
[O-][S+]1CCN(Cc2ccc(-c3ccc4ncnc(Nc5ccc(OCc6cccc(F)c6)c(Cl)c5)c4c3)o2)CC1	-2.03	3.89	6.99	4	3.88	0.87	3.99	1.02	-0.02	1.18
O=S(=O)(CCNCc1ccc(-c2ccc3ncnc(Nc4ccc(OCc5cccc(F)c5)c(Cl)c4)c3c2)o1)c1ccccc1	-1.98	4.84	5.57	0.05	1.21	0.74	2.65	0.01	1.31	0.95
COC(=O)c1sc(-n2cnc3cc(OC)c(OC)cc32)cc1OCc1ccccc1C(F)(F)F	-1.85	2.28	3.18	1.35	2.46	-2.2	5.15	1.6	2.65	0.11
N#Cc1c(NC(=O)CN2CCOCC2)sc2c1CCCC2	0.79	6.39	5.4	4.75	5.34	5.33	7.63	1.09	2.7	4.98
Cc1ccc2c(-c3ccnc(Nc4ccccc4)n3)c(-c3ccc(F)cc3)nn2n1	2.55	6.51	6.75	0.32	2.21	3.66	5.2	2.31	2.23	1.04
CCn1c(-c2nonc2N)nc2c(C#CC(C)(C)O)nc(OC[C@H](N)c3ccccc3)cc21	-0.33	2.31	2.26	1.23	3.05	-3.58	-0.97	1.87	12.1	1.29
COc1ccc(CNC(=O)c2ccc(-c3cc(-c4nnc(C)o4)ccc3C)cc2)cc1	-1.03	1.82	2.19	1.52	1.19	-1.69	-2.05	0.99	2.3	2.46
COc1cc(Nc2nccc(Nc3ccc4c(C)n[nH]c4c3)n2)cc(OC)c1OC	4.99	2.86	3.18	1.21	2.36	1.52	3.31	1.62	2.36	0.25
CCCN1CCC(c2ccc(Nc3nc(Nc4cc(F)ccc4C(N)=O)c4cc[nH]c4n3)c(OC)c2)CC1	-1.93	7.7	25.7	2.09	6.47	4.48	17.9	59.1	93.8	3.2
COc1ccc(-c2cc(-c3c[nH]nc3-c3ccccn3)ccn2)cc1	0.46	2.18	1.82	1.02	1.41	4.13	-0.9	0.77	0.26	3.07
CS(=O)(=O)CCNCc1ccc(-c2ccc3ncnc(Nc4ccc(OCc5ccccc5)c(C(F)(F)F)c4)c3c2)o1	-3.61	2.38	3.96	0.23	1.58	-1.88	-4.19	0.79	-2.13	0.57
COc1cccc(-n2ncc3c(N/N=C/c4ccc(F)cc4)ncnc32)c1	4.95	6.67	17.3	9.38	32.8	7.13	16.8	2.52	4.42	3.03
NS(=O)(=O)c1ccc(N/N=C2\C(=O)Nc3ccc4ncccc4c32)cc1	99.2	48	76.2	79	83.4	53.5	81.4	19.3	72.3	2.36
Fc1cccc(COc2ccc(Nc3ncnc4sc(-c5ccco5)cc34)cc2Cl)c1	-1.8	3.4	5.13	-0.01	2.77	0.43	-0.36	1.15	-0.23	0.59
CN1CCC(n2cnc(-c3ccc(F)cc3)c2-c2ccnc(N)n2)CC1	-0.17	0.29	1.34	0.36	1.02	1.87	0.65	2.8	13.8	0.99
CNC(=O)c1cccc(C#Cc2cncnc2Nc2ccc(OCc3cccc(F)c3)c(Cl)c2)c1	3.72	2.35	3.08	1.3	2.33	4.83	1.6	0.38	2.72	-0.87
Nc1ncc(-c2cccc(S(N)(=O)=O)c2)c2scc(-c3ccc(F)c(Cl)c3)c12	-4.84	1.97	3.55	1.01	2.29	-0.13	1.9	2.7	-0.72	1.16
NC(=O)c1sc(-n2cnc3ccc(C(F)(F)F)cc32)cc1OCc1ccccc1Br	-2.34	1.68	2.94	-0.39	-0.71	-0.29	1.76	3.14	27.6	2.31
COc1ccc2c(-c3ccnc(Nc4cccc(OC(F)(F)F)c4)n3)cnn2n1	20.3	3.8	18	5.51	36.3	9.65	14.6	95.4	98.3	13.2
CCNC(=O)O[C@H]1CN[C@H](C#Cc2cc3ncnc(Nc4ccc(OCc5cccc(F)c5)c(Cl)c4)c3s2)C1	0.27	2.39	3.42	0.38	1.78	9.65	9.16	1.63	2.34	0.76
Nc1nc(-c2ccc(F)cc2)c(-c2ccc3ncccc3n2)s1	1.75	6.95	9.34	4.02	7.28	4.34	7.53	2.98	8.8	3.31
Nc1nc(-c2cccc(Cl)c2)c(-c2ccc3ncccc3n2)s1	-3.18	1.67	1.92	0.34	0.13	-7.38	-2.65	2.6	9.25	2.15
Fc1ccc(-c2cc(-c3c[nH]nc3-c3ccccn3)ccn2)cc1	-1.83	1.98	1.18	-0.24	-1.54	-0.57	2.29	2.53	2.71	1.32
CC(=O)Nc1cccc(C#Cc2cncnc2Nc2ccc(OCc3cccc(F)c3)c(Cl)c2)c1	0.86	1.84	1.74	0.82	0.21	-0.8	-0.16	2.3	1.56	-0.12
COc1cc(N2CCN(C(C)C)CC2)ccc1Nc1nc(Nc2ccc(F)cc2C(N)=O)c2cc[nH]c2n1	0.34	1.59	5.82	0.74	0.58	-2.83	2.77	37.3	88.4	1.64
CN1CCC(n2cnc(-c3ccc(F)cc3)c2-c2ccnc(Nc3ccccc3)n2)CC1	-2.19	1.36	2.55	0.25	1	3.89	0.2	1.64	1.56	0.75
c1ccc(-c2nc3n(c2-c2ccc4c(c2)OCO4)CCC3)nc1	0.43	2.02	2.7	0.64	1.86	-1.72	3.55	0.44	-1.18	3.62
